Data: PubChem BioAssay
Active and inactive are the calls of the source. No rule for the calls is given here.

biological target: Pantothenate synthetase (Mycobacterium tuberculosis (strain ATCC 25618 / H37Rv)) (UniProt P9WIL5); experiment: Recombinant Mtb pantothenate synthetase (PanC) inhibitors, coupled enzyme, confirmatory (AID 375); conditions: coupled enzyme assay; at 10 µM, hits give high values;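 also: 0% = full reaction with vehicle and 100% = no enzyme background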
Sequence (P9WIL5 whole entry, looked up): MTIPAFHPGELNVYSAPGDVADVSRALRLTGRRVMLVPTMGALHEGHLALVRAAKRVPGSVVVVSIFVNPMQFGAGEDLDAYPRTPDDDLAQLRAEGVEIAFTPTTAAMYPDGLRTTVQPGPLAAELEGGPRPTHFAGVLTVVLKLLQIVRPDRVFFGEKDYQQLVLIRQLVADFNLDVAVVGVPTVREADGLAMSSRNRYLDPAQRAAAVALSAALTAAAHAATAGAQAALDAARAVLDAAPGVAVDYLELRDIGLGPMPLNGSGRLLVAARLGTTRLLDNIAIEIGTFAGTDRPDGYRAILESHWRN

Q: Which inhibition does the source give for `CC(=O)c1c(OCC(=O)O)ccc2c(C)cc(=O)oc12` here?
A: 0% (inactive)

Q: With `CCOC(=O)N1CCC(NC(=O)Cn2ncc3c4ccccc4n(C)c3c2=O)CC1` as the compound, how does the inhibition read?
A: 5% (inactive)

Q: How did the inhibition turn out when `CC1(C)S[C@@H]2[C@H](NC(=O)Cc3ccccc3)C(=O)N2[C@H]1C(=O)O` was run?
A: 6% (inactive)

Q: For `CCOC(=O)c1sc(NC(=O)CSc2nnc3c4ccccc4n(CC)c3n2)nc1C`, which inhibition is on record?
A: 3% (inactive)

Q: With `Cc1ccc(S(=O)(=O)N(CC(=O)N2CCC(C(N)=O)CC2)c2cccc(C(F)(F)F)c2)cc1` as the compound, how does the inhibition read?
A: 0% (inactive)

Q: How did the inhibition turn out when `COc1cc(C(=O)OC(C)CN2CCCC2)cc(OC)c1OC` (stereo not given) was run?
A: 4% (inactive)

Q: How did the inhibition turn out when `Cc1ccc2[nH]c(=O)c3cc(C(=O)NCCN4CCN(C)CC4)sc3c2c1` was run?
A: 0% (inactive)

Q: With `CCOc1ccc(NC(=O)c2ccncc2)cc1` as the compound, how does the inhibition read?
A: 0% (inactive)

Q: For `COc1cc(NC(=O)c2cccs2)cc(OC)c1`, which inhibition is on record?
A: 0% (inactive)

Q: How did the inhibition turn out when `CC(=O)N1CCc2cc(S(=O)(=O)NC(C(=O)NCc3ccccc3)C(C)C)ccc21` (stereo not given) was run?
A: 3% (inactive)

Q: `Cc1nnc(SCc2ccccc2F)n1NCc1cccs1` was tested. Which inhibition did it give?
A: 3% (inactive)

Q: How did the inhibition turn out when `COc1ccc(CN(CC(=O)NCc2ccco2)C(=O)CCC(=O)Nc2nccs2)cc1` was run?
A: 0% (inactive)

Q: How did the inhibition turn out when `CCCc1cc(=O)n2[nH]c(-c3ccc(Br)cc3)cc2n1` was run?
A: 0% (inactive)

Q: How did the inhibition turn out when `Cn1c(Cc2ccccc2)nnc1SCC(=O)NC1CCCCC1` was run?
A: 0% (inactive)

Q: Which inhibition does the source give for `CCSC1=NCN(CCCC(=O)O)CN1` here?
A: 0% (inactive)

Q: For `N#Cc1nc(COc2ccccc2Cl)oc1N1CCCCCC1`, which inhibition is on record?
A: 0% (inactive)

Q: How did the inhibition turn out when `CCOC(=O)c1cc2c(=O)n3cccc(C)c3nc2n(CCc2ccccc2)c1=N` was run?
A: 0% (inactive)

Q: With `CCOC(=O)c1ccc2[nH]c3c(c2c1)CN(C)CC3` as the compound, how does the inhibition read?
A: 1% (inactive)

Q: With `Nn1c(SCC(=O)Nc2ccc(F)cc2)nnc1-c1cccnc1` as the compound, how does the inhibition read?
A: 0% (inactive)

Q: `COc1cccc(-n2nnc3c(=O)n(Cc4cccc(F)c4)cnc32)c1` was tested. Which inhibition did it give?
A: 4% (inactive)

Q: Which inhibition does the source give for `O=C(CSc1nc2ccccc2o1)Nc1ccccc1` here?
A: 0% (inactive)

Q: Which inhibition does the source give for `O=C(Nc1ccccc1Cl)c1c(F)c(F)c(F)c(F)c1F` here?
A: 6% (inactive)

Q: With `CCC(NC(=O)Nc1cc(OC)c(OC)c(OC)c1)(C(F)(F)F)C(F)(F)F` as the compound, how does the inhibition read?
A: 3% (inactive)

Q: For `CC(=O)O[C@H]1C(=O)[C@]2(C)[C@H]([C@H](OC(=O)c3ccccc3)[C@]3(O)C[C@H](OC(=O)[C@H](O)[C@@H](NC(=O)c4ccccc4)c4ccccc4)C(C)=C1C3(C)C)[C@]1(OC(C)=O)CO[C@@H]1C[C@@H]2O`, which inhibition is on record?
A: 9% (inactive)

Q: With `CC(C)C(C(=O)Nc1ccc2c(c1)OCCO2)N1C(=O)c2ccccc2C1=O` (stereo not given) as the compound, how does the inhibition read?
A: 0% (inactive)

Q: Which inhibition does the source give for `O=C(Nc1nnc(C2CCCCC2)s1)c1cccs1` here?
A: 8% (inactive)

Q: How did the inhibition turn out when `CCc1cccc(NC(=O)C2CCCN(S(=O)(=O)c3c(C)[nH]c(=O)[nH]c3=O)C2)c1` (stereo not given) was run?
A: 4% (inactive)

Q: Which inhibition does the source give for `COCC(=O)N(Cc1nc2ccccc2c(=O)[nH]1)Cc1cccs1` here?
A: 0% (inactive)

Q: How did the inhibition turn out when `COc1ccc(C(=O)Nc2cccnc2)cc1C(=O)Nc1cccnc1` was run?
A: 0% (inactive)

Q: For `COc1ccc(-n2cnnc2SCCC#N)cc1`, which inhibition is on record?
A: 0% (inactive)

Q: How did the inhibition turn out when `Cc1cc(C(=O)Nc2ccccc2C#N)n(-c2ccccc2)n1` was run?
A: 0% (inactive)

Q: How did the inhibition turn out when `CCN(CC)CCCN1C(=O)C(O)=C(C(=O)c2ccco2)C1c1ccc(C)o1` (stereo not given) was run?
A: 13% (inactive)

Q: With `Cc1cc(C)cc(-n2ccnc2SCC(=O)Nc2ccc3c(c2)OCCO3)c1` as the compound, how does the inhibition read?
A: 0% (inactive)

Q: For `CCN(CC)CCNC(=O)c1cc(S(C)(=O)=O)ccc1OC`, which inhibition is on record?
A: 0% (inactive)

Q: Which inhibition does the source give for `CC1=C(C)CC2C(=O)N(c3cccc4ccccc34)C(=O)C2C1` (stereo not given) here?
A: 0% (inactive)

Q: Which inhibition does the source give for `Cc1cc(N2CCC3(CC2)OCCO3)n2nc(C)c(-c3ccc(Cl)cc3)c2n1` here?
A: 8% (inactive)

Q: How did the inhibition turn out when `CCn1c2ccccc2c2cc(NC(=O)Cc3ccc(S(=O)(=O)N4CCOCC4)s3)ccc21` was run?
A: 0% (inactive)

Q: Which inhibition does the source give for `O=C(O)CN1C(=O)CNC1=O` here?
A: 0% (inactive)

Q: How did the inhibition turn out when `Cc1ccc(S(=O)(=O)N2CCN(C(=O)c3cc(=O)[nH]c4ccccc34)CC2)c(C)c1` was run?
A: 3% (inactive)

Q: For `CCc1ccc(C2CC(c3cccc(OC)c3)n3nc(N)nc3N2)cc1` (stereo not given), which inhibition is on record?
A: 3% (inactive)
